Most compounds without a hit are left out; they make up all but 3.3% or so of the library.
Anthrax LF inh2: blocks Bacillus anthracis lethal factor protease | 0.12% of 360,000 active | inhibition, % at 10 µM | multiplex microsphere protease cleavage assay, LF; further: plate controls were buffer without enzyme for full effect and enzyme alone for no effect
BoNT-A LC inh2: inhibitors of Botulinum neurotoxin A light chain protease; multiplex microsphere protease substrate cleavage, flow cytometry; inhibition, % at 10 µM; 0.17% of 360,000 active; further: plate controls were buffer without enzyme for full effect and enzyme alone for no effect
SSB-PriA inh: inhibitors of Klebsiella pneumoniae PriA binding to SSB C-terminal tail | AlphaScreen SSBct-PriA binding, biotinylated peptide | inhibition, % at 33 µM | 0.6% of 430,000 active | AID 1272365; in the data active means inhibition mostly above about 37%, no sharp cut-off; inactive means mostly below about 20%;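 further: plate controls were negative control peptide for no effect and reference peptide for full effect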
Bead autofluor: counter-screen for toxin protease inhibitors: compound fluorescence | compound autofluorescence counterscreen, microsphere flow cytometry; hits give high values | fluorescence intensity (test concentration not listed) | 3.1% of 360,000 active; in the data active means fluorescence intensity above about 16000; inconclusive means no clear call, values can overlap the other calls
BoNT F protease: inhibitors of Botulinum neurotoxin F light chain protease. Multiplex microsphere protease cleavage assay, flow cytometry. inhibition, % at 10 µM. 0.22% of 360,000 active; in the data active means inhibition above about 35%, passing the limit was not always enough; inconclusive means no clear call, values can overlap the other calls; further: plate controls were buffer without enzyme for full effect and enzyme alone for no effect
MazEF act: MazEF (E. coli) toxin RNase activation; P0AE70; FAM/BHQ RNA-DNA oligo cleavage fluorescence, 5 h; activation, % at 20 µM; 0.32% of 350,000 active; AID 504720; in the data active means activation above about 50%
Target sequence (P0AE70 whole entry, looked up): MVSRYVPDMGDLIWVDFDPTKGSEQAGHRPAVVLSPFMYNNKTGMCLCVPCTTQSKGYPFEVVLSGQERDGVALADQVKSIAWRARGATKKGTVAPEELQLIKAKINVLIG
* = called active by the depositor; u = inconclusive; x = no result shown. Unless noted, no stated cut-off is given here; in the data, active means inhibition above about 30%; inconclusive means no clear call, values can overlap the other calls; inactive means below that.

SMILES | Anthrax LF inh2 | BoNT-A LC inh2 | SSB-PriA inh | Bead autofluor | BoNT F protease | MazEF act
O=C(Cc1cc(-c2ccc3c(c2)OCO3)on1)NCc1ccccc1Cl | x | x | -1 | x | x | x
O=C(O)c1[nH]c2ccccc2c1CC(=O)N1CCOCC1 | 2 | 2 | -5 | 19170* | 1 | 1
COc1cccc(-c2nc(CS(=O)(=O)CC(=O)NCCc3cc(OC)ccc3OC)c(C)o2)c1 | -1 | 1 | 1 | 4428 | 1 | -5
Cc1csc(NC(=O)c2cccn2C)n1 | -3 | 0 | 8 | 5614 | 4 | 6
Cc1nnsc1C(=O)NCCC(O)c1ccc2c(c1)OCO2 (configuration not stated) | x | x | -4 | x | x | x
Cc1ccc(C(=O)NNC2=Nc3cccc4cccc2c34)cc1 | 2 | 3 | 3 | 10032 | 8 | 86*
CC(=O)c1ccc(NC(=O)c2ccc3nc(-c4ccco4)c(-c4ccco4)nc3c2)cc1 | 5 | 14 | -12 | 3806 | u | 4
Cc1nc(-n2nc(-c3cccs3)cc2N)[nH]c(=O)c1C | x | x | 23 | x | x | x
COc1ccccc1NC(=O)CSc1n[nH]c(-c2ccccc2)n1 | x | x | 26 | x | x | x
O=C(NC1CCCC1)C1CCN(C(=O)NCc2ccccc2)CC1 | 1 | -2 | -9 | 3349 | -6 | 3
O=C(O)/C=C/C(=O)NNC(=O)c1ccccc1Br | -16 | 5 | 0 | 20690* | 6 | 1
O=C(CCS(=O)(=O)c1cccs1)Nc1ccc(C(=O)NCc2cccs2)cc1 | 1 | 1 | 2 | 22948* | 0 | -1
CCOc1ccc(C(=O)N/N=C/c2ccccc2[N+](=O)[O-])cc1 | 0 | 0 | x | 2109 | 2 | 16
COc1nn(CC(=O)N2N=C(C)CC2(O)C(F)(F)F)cc1[N+](=O)[O-] (configuration not stated) | -3 | -2 | -13 | 24478* | -4 | 6
O=C(Nc1ccccc1)c1ccc2nc(-c3ccco3)c(-c3ccco3)nc2c1 | 19 | u | 32 | 19000* | 24 | 9
Nc1nc2ccc(C(=O)NCCO)cc2s1 | x | x | 81* | x | x | x
COc1ccc(CCC(=O)NCCn2ccnc2-c2ncccn2)cc1 | x | x | 96* | x | x | x
Cc1c(Cl)cccc1Nc1nc(N)nc(CSCCO)n1 | 0 | 0 | 1 | 2729 | -19 | 2
O=[N+]([O-])c1cc(C(F)(F)F)cc([N+](=O)[O-])c1Sc1cccc2cccnc12 | x | x | 56* | x | x | x
COc1ccc(/C=C2\SC(=S)N(Cc3cccnc3)C2=O)cc1C | 20 | 38* | 0 | 2712 | 12 | -16
OC(CN1CCc2ccccc2C1)CN1c2ccccc2Sc2ccccc21 (configuration not stated) | x | x | 54* | x | x | x
O=C(COc1ccc(Cl)cc1Cl)Nc1nnc(SCC(=O)N2CCCc3ccccc32)s1 | x | x | 5 | x | x | x
C/C(=N\S(=O)(=O)c1ccc(C)cc1)N1CCN(S(=O)(=O)c2ccccc2)C1C(C)C (configuration not stated) | 3 | 1 | x | 22111* | 2 | -13
COc1cccc(-c2cc(C(=O)NCCN3CCOCC3)no2)c1 | 0 | -3 | -20 | 17375* | -5 | 2
COc1cccc(OC)c1C(=O)N1CCN(S(=O)(=O)c2ccccc2)CC1 | -4 | 0 | -11 | 5023 | 0 | 8
SMILES | Anthrax LF inh2 | BoNT-A LC inh2 | SSB-PriA inh | Bead autofluor | BoNT F protease | MazEF act
COc1ccc2c(=O)c3c(=O)n(Cc4ccccc4)c(C(C)C)nc3oc2c1 | u | -5 | -9 | 3502 | -20 | 10
Nc1c(C(=O)NCc2ccc3c(c2)OCO3)sc(=S)n1-c1ccccc1F | x | x | 33 | x | x | x
COc1cc(NC(=O)N[C@H](C(=O)O)C(C)C)cc(OC)c1 | 1 | 2 | -4 | 21545* | 4 | -3
COC(=O)[C@H](CC(C)C)NC(=O)NC1CCCCC1C (some centres not stated) | -17 | 4 | -22 | 17745* | 6 | -4
O=C1C=C(O)C(n2cncn2)C(c2ccc3c(c2)OCO3)C1 (configuration not stated) | -3 | -1 | 2 | 4870 | -4 | -2
O=C(c1ccc(Cl)s1)N1CCCC1 | -1 | -4 | -9 | 24368* | -5 | 6
O=c1nc2ccccc2c2n1CC(CN1CCN(c3ccc(F)cc3)CC1)N2 (configuration not stated) | -2 | 1 | 1 | 2809 | 7 | 6
CCOC(=O)C1(S(=O)(=O)c2ccccc2)CCN(Cc2ccc(Cl)cc2)CC1 | -5 | 0 | -17 | 10699 | -14 | 0
CN1CCN(c2ccccc2NC(=O)c2cc3ccccc3o2)CC1 | 1 | 3 | 0 | 21317* | 0 | -1

Compound activity as filed in PubChem BioAssay.
